# The source made the active and inactive calls.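 The calls were made as follows, unless noted: active = visual image review flags a hit and inhibition of aggregation exceeds 20%; inconclusive = visual hit but inhibition at or below 20%; inactive = no hit on visual image review.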
# Columns and labels:
# [1] = inhibitors of TNFa-induced NFkB p65 translocation, primary screen, imaging, HUVEC, MLSMR starter and 10KST1 sets (AID 438;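 active = inhibition above 20% together with a positive visual image hit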;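 also: compound added about 3h40 before a 20 min TNFalpha stimulation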;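 as to inhibition: signal is the nuclear over cytoplasmic p65 intensity ratio per well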); conditions: HUVEC TNFa-induced p65 nuclear translocation; cell count: measured here: nuclei count (cytotoxicity indicator), at 2.08 µM; inhibition: at 2 µM, stronger effect = higher value, 0% TNFa-plus-vehicle, 100% no-TNFa wells
# [2] = inhibitors of mutant huntingtin aggregation, primary screen, imaging, exon1htt(103Q)mCFP cells, high-content imaging (AID 483); conditions: exon1htt(103Q)mCFP cell line, aggregate imaging, at 2 µM; inhibition of aggregation: stronger effect = higher value; nuclei count: measured here: cell count, toxicity;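 also: compound exposure lasted 3 days before fixation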;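 as to nuclei count: percent of the per-plate median nuclei count of sample wells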
# [3] = inhibitors of E-selectin induction by TNFa, primary screen, imaging, HUVEC, immunofluorescence, MLSMR starter and 10KST1 sets (AID 487;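 active = visually confirmed hit in the image check and inhibition above 20%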;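 as to inhibition: signal is fraction of cell area covered by stained E-selectin grains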;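 as to nuclei count: 100% = median nuclei count of all wells on the same plate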); conditions: HUVEC TNFalpha-induced E-selectin immunofluorescence imaging, at 2 µM; inhibition: stronger effect = higher value; nuclei count: measured here: cell number, toxicity
# [4] = target: Voltage-gated potassium channel subunit beta-2 (Rattus norvegicus) (UniProt P62483); assay: KvBeta enzyme negative modulators, primary screen, biochemical, NADPH fluorescence (AID 622;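 active = fluorescence slope higher than the sample average by over 3 SD, cut at about -0.22 in these data, passing the limit was not always enough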;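 also: slope of raw intensity against log time taken from 70 to 1610 s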); conditions: recombinant KvBeta, 4-cyanobenzaldehyde reduction, at 10 µM, stronger effect = higher value
# [5] = target: Voltage-gated potassium channel subunit beta-2 (Rattus norvegicus) (UniProt P62483); assay: KvBeta positive modulators, primary screen, biochemical, NADPH fluorescence (AID 623;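 active = NADPH fluorescence slope more negative than the mean of all samples by about 3 SD, 99.7% confidence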;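 also: fluorescence intensity change per second fitted from 20 to 320 s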); conditions: Recombinant KvBeta, NADPH fluorescence decrease slope, 10 min; at 10 µM; stronger effect = lower value
# [6] = target: Alpha-2C adrenergic receptor (Homo sapiens) (UniProt P18825); assay: modulators of alpha2C/GIRK thallium flux, primary screen, cell-based, HEK293 alpha2C/GIRK1/2 (AID 624;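 active = fluorescence slope after compound addition differing from the mean of all screened samples at 99.7% confidence, in either direction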;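 also: slope of fluorescence ratio to pre-addition baseline per second over 15 to 24 s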); conditions: thallium flux BTC fluorescence, at 10 µM, actives lie on both sides
# [7] = inhibitors of Sendai virus-induced IRF3 signaling, primary screen, TLR/RLR signaling modifier project, cell-based, Sendai virus stimulus, luciferase, 10K MLSCN set (AID 602276;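 active = inhibition at or above 50% at 10 µM; inactive = inhibition below 50%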;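 also: firefly luciferase from ISG56 promoter only with Renilla not read in this screen; 0% = Sendai virus plus DMSO and 100% = medium plus DMSO without virus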); conditions: HEK293 RL24 IRF3 luciferase reporter, at 10 µM, stronger effect = higher value
# [8] = inhibitors of poly I:C-induced TLR3 signaling, primary screen, cell-based, poly I:C stimulus, luciferase, 10K MLSCN set (AID 602277;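 active = inhibition of the reporter signal at or above 50%; inactive = inhibition below 50%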); conditions: HEK293-TLR3 RL24 IRF3 luciferase reporter, at 10 µM, stronger effect = higher value
# Voltage-gated potassium channel subunit beta-2 (Rattus norvegicus), sequence (P62483 whole entry, looked up): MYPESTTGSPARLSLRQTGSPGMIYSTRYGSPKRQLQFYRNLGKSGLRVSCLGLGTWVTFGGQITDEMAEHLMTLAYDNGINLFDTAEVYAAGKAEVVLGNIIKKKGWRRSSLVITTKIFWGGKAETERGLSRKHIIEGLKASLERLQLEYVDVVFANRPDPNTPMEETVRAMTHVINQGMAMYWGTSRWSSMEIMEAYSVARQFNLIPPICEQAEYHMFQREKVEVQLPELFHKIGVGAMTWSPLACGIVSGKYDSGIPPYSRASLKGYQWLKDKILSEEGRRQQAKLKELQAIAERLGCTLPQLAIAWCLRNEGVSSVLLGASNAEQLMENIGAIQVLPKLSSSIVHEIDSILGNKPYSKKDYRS
# Alpha-2C adrenergic receptor (Homo sapiens), sequence (P18825 whole entry, looked up): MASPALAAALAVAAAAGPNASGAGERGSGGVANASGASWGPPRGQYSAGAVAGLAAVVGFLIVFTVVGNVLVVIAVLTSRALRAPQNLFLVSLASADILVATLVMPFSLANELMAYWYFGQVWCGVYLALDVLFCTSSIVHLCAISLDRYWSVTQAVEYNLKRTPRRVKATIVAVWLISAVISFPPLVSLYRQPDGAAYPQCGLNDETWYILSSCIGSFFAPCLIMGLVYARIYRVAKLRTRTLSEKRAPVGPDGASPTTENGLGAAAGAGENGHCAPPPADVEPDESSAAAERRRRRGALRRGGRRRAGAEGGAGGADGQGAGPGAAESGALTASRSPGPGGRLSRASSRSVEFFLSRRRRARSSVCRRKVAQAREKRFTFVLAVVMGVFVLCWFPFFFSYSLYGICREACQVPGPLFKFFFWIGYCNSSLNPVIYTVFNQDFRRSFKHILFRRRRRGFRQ
Compound,cell count [1],inhibition [1],inhibition of aggregation [2],nuclei count [2] [%],inhibition [3],nuclei count [3] [%],fluorescence slope [4],NADPH fluorescence slope [5],slope [6],inhibition [7],inhibition [8]
COCCn1c(SCC(=O)Nc2sc(C)c(C)c2C#N)nnc1C(C)C,593,-11.7% (inactive),25.9% (inactive),73,18.9% (inactive),78.2,-0.491 (inactive),-7.2e-05 (inactive),0.00431 (inactive),11.9% (inactive),5.56% (inactive)
CCSc1nnc(-c2cccs2)o1,413,-4.5% (inactive),-4.3% (inactive),110,21.6% (inactive),111,-0.369 (inactive),-4.4e-05 (inactive),0.00573 (inactive),-21.5% (inactive),-57.7% (inactive)
CS(=O)(=O)N(CC(=O)NCc1ccncc1)Cc1ccc(Cl)cc1,614,8.7% (inactive),-13.4% (inactive),107,-83.3% (inactive),121,-0.471 (inactive),-1.2e-06 (inactive),0.00437 (inactive),17.3% (inactive),18% (inactive)
Cn1c(=O)c2nc(Cl)n(Cc3ccc(Cl)cc3Cl)c2n(C)c1=O,719,-22.4% (inactive),11.5% (inactive),89.6,-7.8% (inactive),110,-0.514 (inactive),-4.5e-05 (inactive),0.00452 (inactive),21.4% (inactive),23.2% (inactive)
Cc1cccc(-n2c(O)c(C=Nc3ccccc3N)c(=O)[nH]c2=O)c1,444,6% (inactive),-8.1% (inactive),101,-29.2% (inactive),120,-0.414 (inactive),-0.000142 (inactive),0.00576 (inactive),13% (inactive),25.3% (inactive)
O=C(CSc1nnc(C2CC2)n1Cc1ccccc1)c1ccc(S(=O)(=O)N2CCOCC2)cc1,426,15.8% (inactive),1.1% (inactive),96.7,-55.3% (inactive),112,-0.412 (inactive),-0.000138 (inactive),0.00543 (inactive),13.7% (inactive),24% (inactive)
COc1ccccc1NC(=O)C1=C(C)Nc2nc(CCCO)nn2C1c1cccnc1 (stereo not drawn),318,1.6% (inactive),10.7% (inactive),102,-30.7% (inactive),114,-0.631 (inactive),-3.9e-05 (inactive),0.00626 (inactive),6.83% (inactive),5.25% (inactive)
CCN1C(=O)c2ccccc2S(=O)c2ccc(C(=O)NC3CC3)cc21 (stereo not drawn),533,0.6% (inactive),20.1% (inactive),74.1,6.3% (inactive),104,-0.505 (inactive),-2.6e-05 (inactive),0.0077 (inactive),17.3% (inactive),24% (inactive)
COc1ccc(Br)cc1CNC(=O)CCc1nc(-c2ccc(C)cc2)no1,517,-4% (inactive),-13.7% (inactive),98.4,-2.8% (inactive),120,-0.314 (inactive),-6.4e-07 (inactive),0.00305 (inactive),15.2% (inactive),28.1% (inactive)
Cn1c(=O)n(Cc2ccc(F)cc2)c(=O)c2c1nc1n2CCCN1Cc1ccccc1,698,1.6% (inactive),-3.6% (inactive),119,-41.3% (inactive),148,-0.448 (inactive),-6e-05 (inactive),0.00383 (inactive),7.62% (inactive),12.8% (inactive)
C=CCn1c(SCC(=O)Nc2ccccc2OC)nnc1-c1ccco1,736,11% (inactive),1.8% (inactive),105,0.9% (inactive),120,-0.494 (inactive),-5.8e-05 (inactive),0.00624 (inactive),20.4% (inactive),22.4% (inactive)
O=C(Nc1ccccn1)N1CCOCC1,319,9.3% (inactive),10.6% (inactive),95.2,-70.8% (inactive),114,-0.303 (inactive),-5e-05 (inactive),0.00596 (inactive),1.79% (inactive),0.112% (inactive)
COc1ccc(CNC(=O)c2cc3c(=O)n4ccccc4nc3n(Cc3ccco3)c2=N)cc1,666,-7.8% (inactive),-28.6% (inactive),127,-30.5% (inactive),113,-0.597 (inactive),-6e-07 (inactive),0.0063 (inactive),14.5% (inactive),20.4% (inactive)
Cc1ccccc1NC(=O)Cc1nnc(SCC(=O)N2CCN(c3ccccc3)CC2)n1C,483,-5.3% (inactive),2.3% (inactive),99.9,8.9% (inactive),131,-0.402 (inactive),-5.5e-05 (inactive),0.00281 (inactive),11.9% (inactive),29.5% (inactive)
Cc1csc2nc(CNC(=O)c3ccco3)cn12,518,-8.8% (inactive),-5.9% (inactive),90.4,-27.7% (inactive),71,-0.511 (inactive),-5.4e-05 (inactive),0.00553 (inactive),-23.7% (inactive),-70.6% (inactive)
C=Cn1nc(C)c2ccccc2c1=O,655,-2.6% (inactive),16.4% (inactive),114,-27.2% (inactive),137,-0.344 (inactive),-2.7e-05 (inactive),0.00755 (inactive),3.73% (inactive),1.18% (inactive)
CCN(CC)CCCNc1oc(-c2cccc(Cl)c2)nc1C#N,729,-11.9% (inactive),-13.5% (inactive),98.2,-37.9% (inactive),112,-0.0368 (active),-1.1e-05 (inactive),0.00338 (inactive),8.46% (inactive),27.9% (inactive)
Cc1c(C#N)c2ncnc(-c3ccccc3)c2n1-c1ccccc1,287,0.4% (inactive),-11.3% (inactive),99.5,-8.1% (inactive),108,-0.448 (inactive),-0.000103 (inactive),0.00601 (inactive),15.3% (inactive),34.5% (inactive)
O=C(CNC1CCCCCC1)Nc1ccc(S(=O)(=O)NC2CC2)cc1,727,-4.8% (inactive),3.3% (inactive),104,-51.5% (inactive),108,-0.49 (inactive),-5.4e-05 (inactive),0.00449 (inactive),11.1% (inactive),18.7% (inactive)
O=C(C1CCCN(S(=O)(=O)c2cnc[nH]2)C1)N1CCN(c2ccc(Cl)cc2)CC1 (stereo not drawn),566,8% (inactive),-31.8% (inactive),103,-71.3% (inactive),123,-0.523 (inactive),3.4e-05 (inactive),0.00672 (inactive),-6.86% (inactive),0.571% (inactive)
CC1CCN(CCCNC(=O)c2coc3nc4ccccc4nc23)CC1,311,-0.8% (inactive),-17.9% (inactive),110,-33.9% (inactive),117,-0.351 (inactive),-3.5e-06 (inactive),0.00542 (inactive),-4.6% (inactive),46.6% (inactive)
CCOc1ccc(N2C(N)=NC(N)=NC2(C)C)cc1,401,2.5% (inactive),5.2% (inactive),103,-19.5% (inactive),105,-0.644 (inactive),5.9e-05 (inactive),0.00717 (inactive),11.2% (inactive),26.1% (inactive)
Cc1ccc(C)c(N2CCN(C(=O)c3cc4ccccn4n3)CC2)c1,584,-2.9% (inactive),-16.9% (inactive),103,-31.8% (inactive),118,-0.615 (inactive),-2.1e-05 (inactive),0.00707 (inactive),-3.21% (inactive),21.6% (inactive)
Cc1cc(C)c(S(=O)(=O)Nc2cccnc2)c(C)c1,610,-4.7% (inactive),-11.3% (inactive),119,-20.4% (inactive),113,-0.614 (inactive),-5.3e-05 (inactive),0.00327 (inactive),17.2% (inactive),15.7% (inactive)
CN1CCC(NC(=O)c2cccs2)CC1,575,8.5% (inactive),-27.2% (inactive),88.6,-16.6% (inactive),112,-0.547 (inactive),-5e-05 (inactive),0.00687 (inactive),8.43% (inactive),33.8% (inactive)
N#Cc1ccccc1Cn1c(=O)n(Cc2ccc(C(=O)NCc3ccco3)cc2)c(=O)c2sccc21,865,-0.6% (inactive),9.3% (inactive),120,-55.6% (inactive),115,-0.577 (inactive),-4.1e-05 (inactive),0.00686 (inactive),11.4% (inactive),17.2% (inactive)
O=C(Nc1cccc2ccccc12)c1cnccn1,419,11.7% (inactive),5.1% (inactive),96.9,-180% (inactive),117,-0.52 (inactive),-3.3e-05 (inactive),0.00645 (inactive),-180% (inactive),99.3% (active)
COc1ccc2c(c1)C(=O)N(c1ccccc1OC)C(=O)C2,320,-3.9% (inactive),-3.2% (inactive),80.8,-22% (inactive),110,-0.401 (inactive),-3.7e-05 (inactive),0.0052 (inactive),14.7% (inactive),10.2% (inactive)
